These results are taken from PubChem BioAssay (NCI).

What all share (assay): NCI-60 one-dose screen, 48 h (100 = growth as untreated, 0 = no growth, -100 = all killed)
What all share (conditions): 10 µM unless noted

The test system of assay [1] is T-47D breast.
The subject of assay [2] is BT-549 breast.
In assay [3] the test system is MDA-MB-435 melanoma.
Assay [4] deals with SW-620 colon.
In assay [5] the test system is MCF7 breast.
For assay [6], the system named is HCT-116 colon.
The subject of assay [7] is HCC-2998 colon.
The test system of assay [8] is KM12 colon.

Molecules are shown by their SMILES. This is part of a sample that, as a whole, favours compounds with a hit. Of some 83,000 tested, about 20% had one in any assay.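 Single-concentration screen, 48 h exposure, 96-well plates. Endpoint: percent growth. Below 10 = active.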 Unmarked numbers belong to inactive results. Active and inactive are the calls of the source.

Regarding `COc1cccc(/C=N/NC(=O)c2ccccc2Nc2ccnc(C(F)(F)F)c2)c1O`, the growth is 17.6% in assay [1]; 25.8% in assay [2]; 31.9% in assay [3]; 31.9% in assay [4]; 3.13% (active) in assay [5]; 12.8% in assay [6]. Also, the growth is 51.2% in assay [7] and 38.8% in assay [8].

In the case of `Cc1cc(N2CCOCC2)nc(NCc2cc(Nc3ccnc4cc(Cl)ccc34)ccc2F)n1`, the growth was -34.9% (active) in assay [1]; -37.7% (active) in assay [2]; -79.5% (active) in assay [3]; -69.9% (active) in assay [4]; -55.9% (active) in assay [5]; -78.4% (active) in assay [6]. For the same molecule, the growth in assay [7] is -69% (active); in assay [8], -61.9% (active).

For the molecule `COc1cc(/C=C/C(=O)c2cccnc2Nc2ccc(F)cc2)cc(OC)c1OC`, the growth is 61.4% in assay [1]; 39.5% in assay [2]; 28.4% in assay [3]; 21.6% in assay [4]; 8.82% (active) in assay [5]; 13.9% in assay [6]. Further, the growth in assay [7] was 21.7%; in assay [8], 24.6%.

On to `CCN=C1C=CC(=C(c2ccc(N)cc2)c2ccc(N(CC)CC)c(C)c2)C=C1`, for which the growth in assay [1] was 1.14% (active); in assay [2] it was -31.8% (active); in assay [3], -41.2% (active); in assay [4] it was 4.24% (active); in assay [5] it was -11.5% (active); in assay [6], -17.5% (active). In addition, the results for the growth in assay [7] and in assay [8] were -4.16% (active) and -88.4% (active), respectively.

On to `CC(=O)c1cc2c(N)c(C(=O)Nc3ccccc3)sc2nc1C`, for which the growth was 99.5% in assay [1]; 67.3% in assay [2]; -29.3% (active) in assay [3]; 69.4% in assay [4]; 59.8% in assay [5]; 102% in assay [6]. The growth is 79.4% in assay [7] and 75.1% in assay [8].

As for `CN(C)c1ccc(N=Nc2ccccn2)c(O)c1`, the growth in assay [1] was 31.4%; in assay [2], 37%; in assay [3] it was 33.1%; in assay [4], 26.5%; in assay [5] it was 17.3%; in assay [6], 24.7%. In addition, the growth in assay [7] is 33.6%; in assay [8] it was 24.5%.

In the case of `Cc1ccc2c(C(C[N+](=O)[O-])c3ccco3)c(-c3ccccc3)[nH]c2c1` (centres undefined), the growth was 16.1% in assay [1]; 53.3% in assay [2]; -34% (active) in assay [3]; 17.1% in assay [4]; 16.5% in assay [5]; 19.6% in assay [6]. Besides, the growth in assay [7] was 70%; in assay [8], 20.2%.

On to `CC(O)CN1CC(O)=C(c2nc3ccccc3s2)C1=N` (centres undefined), for which the growth is 104% in assay [1]; 109% in assay [2]; 98.9% in assay [3]; 108% in assay [4]; 96.3% in assay [5]; 109% in assay [6]. In addition, the growth in assay [7] was 8.02% (active); in assay [8], 117%.

Consider `O=CNc1ccc2c(c1)Cc1cccc(NC=O)c1-2`, for which the growth in assay [1] is 96.8%; in assay [2], 94.1%; in assay [3] it was 100%; in assay [4] it was 98.2%; in assay [5] it was 86.1%; in assay [6] it was 95.2%. In addition, the growth is 97.4% in assay [7] and 67.8% in assay [8].

Consider `COc1cccc(-c2nn(C(C)(C)C)cc2-c2ccnc(NCCCNS(=O)(=O)c3ccc(C)cc3)c2)c1`, for which the growth in assay [1] was 98.1%; in assay [2], 101%; in assay [3] it was 104%; in assay [4] it was 103%; in assay [5], 102%; in assay [6] it was 96.7%. For the same molecule, the growth in assay [7] was 113%; in assay [8] it was 101%.

Consider `Cc1cc(N2CCSCC2)nc(NC2CCCC(Nc3ccnc4cc(Cl)ccc34)C2)n1` (centres undefined), for which the growth was -37.2% (active) in assay [1]; -60.2% (active) in assay [2]; -88.5% (active) in assay [3]; -60.8% (active) in assay [4]; -36.3% (active) in assay [5]; -65.6% (active) in assay [6]. Further, the figures for the growth in assay [7] and in assay [8] were -58.3% (active) and 8.04% (active), respectively.

As to `O=C1CC(=NCC(=O)n2c(-c3ccccc3)nc3ccccc32)NN1`, the growth in assay [1] was 89.4%; in assay [2], 107%; in assay [3], 105%; in assay [4], 100%; in assay [5] it was 72.7%; in assay [6] it was 94.6%. In addition, the growth in assay [7] was 109%; in assay [8] it was 101%.

Regarding `CC(C)C[C@@H](NC(=O)[C@@H](Cc1ccccc1)NC(=O)c1cnccn1)B1Oc2ccc(C[C@H](NC(=O)[C@H](Cc3ccc4c(c3)OB([C@@H](CC(C)C)NC(=O)[C@@H](Cc3ccccc3)NC(=O)c3cnccn3)O4)NC(=O)[C@@H](N)CC3CCC4OB([C@@H](CC(C)C)NC(=O)[C@@H](CC5CCCCC5)NC(=O)C5CNCCN5)OC4C3)C(=O)NCCCC[C@@H]3NC(=O)[C@@H](Cc4ccccc4)NC(=O)[C@H](CC(=O)O)NC(=O)CNC(=O)[C@H](CCCNC(=N)N)NC3=O)cc2O1` (some centres undefined), the growth in assay [1] is -57.8% (active); in assay [2], -66.8% (active); in assay [3], -74.7% (active); in assay [4] it was -49.5% (active); in assay [5], -43.9% (active); in assay [6] it was -69.2% (active). The growth is -95.7% (active) in assay [7] and -51.5% (active) in assay [8].
